Data taken from ChEMBL document CHEMBL3988442, “University of Dundee, Small-Polar-MMV Screening Library” (2021).
Screen size: about 69,000 compounds; about 950 (1.4%) showed an effect of 50% or more. Many of the other results were omitted from the sample, so strong results are more common in it than they were.

Test system: Mycobacterium tuberculosis
Assay: Cornell M. t heat shock assay; note: in the data most compounds retested in dose-response had high values
Format: functional, organism-based
Design: dose or concentration left out as unconfirmed

SMILES	Percent Effect [%]
CN1CC(=O)N(c2cnn(C)c2)CC12CCN(CC1CC1)C2.O=C(O)C(F)(F)F.O=C(O)C(F)(F)F (stereo not given)	-40.13
COC[C@H]1CC[C@@H]2[C@@H](CCN2Cc2ccco2)O1.O=C(O)C(F)(F)F	-6.92
Cc1cc(C2CCC2)nc(N2CCC3(CCNC(=O)CC3)CC2)n1	9.358
Cl.O=C(C1CCC1)N1C[C@@H](c2ccsc2)[C@@H]2CN(C3CCCC3)CC[C@@H]21	-4.778
CC(C)c1nn(C)cc1CNCc1ccnc(N(C)C)c1.Cl	-35.39
O=C([C@H]1CCCO1)N1CCc2ncnc(NC3CC3)c2CC1	65.17
CC(=O)Nc1nc(C(=O)NCc2ccc(N3CCCC3)nc2)cs1	-13.06
COc1ccc2[nH]cc(C(=O)N3CC[C@H](CO)[C@@H](O)C3)c(=O)c2c1	-0.5763
Cc1nc(C)n(CC2CCCCN2Cc2ncc(C(C)(C)C)o2)n1 (stereo not given)	-15.1
Cc1cccc(C(=O)N2CCN(c3ccccc3F)CC2)n1	-5.532
O=C(Cc1ccccc1F)N1C[C@@H]2COC[C@]2(COc2cccnc2)C1.O=C(O)C(F)(F)F	-4.707
Cc1ccc(CCNc2ncnc3sc4c(c23)CCNC4)o1	98.95
O=C(C1=CCCC1)N1C[C@@H]2COC[C@]2(COc2cccnc2)C1	1.513
Cc1cccc(CN2C[C@H](OCc3csc(C)n3)[C@H]3COC[C@H]32)n1.O=C(O)C(F)(F)F.O=C(O)C(F)(F)F	-14.33
Cc1cnn(CC2CCCN2Cc2nc(N)c3ccccc3n2)c1 (stereo not given)	64.38
Cc1nc(CN2CCc3cc(C(=O)O)c(N(C)C)nc3CC2)cs1.O=C(O)C(F)(F)F.O=C(O)C(F)(F)F	3.488
CCc1noc(CS(=O)(=O)Cc2ccccc2C)n1	31.56
COCCN1C2(CCN(CC3CC3)C2)c2ccccc2S1(=O)=O.O=C(O)C(F)(F)F (stereo not given)	3.018
CCOCC(=O)N1CCC2(CC1)CC(c1ccccc1)CO2 (stereo not given)	16.4
Cc1noc([C@@H]2CC[C@@H]3[C@@H](CCN3S(=O)(=O)c3cccnc3)O2)n1.O=C(O)C(F)(F)F	58.53
COCC1CN(c2ncc(F)cn2)Cc2cnn(C)c21.O=C(O)C(F)(F)F.O=C(O)C(F)(F)F (stereo not given)	9.404
CNC(=O)N1C[C@H]2C[C@H](C(=O)Nc3cccnc3)[C@@H](C1)O2.O=C(O)C(F)(F)F	-3.973
OC(CN1CCN(CC2CCCCC2)CC1)c1ccccc1 (stereo not given)	50.33

SMILES	Percent Effect [%]
COc1ccccc1CC(=O)NCc1c(C)nc2cc(=O)[nH]n2c1C	71.9
Cc1nnc(N2CCCC3(CN(Cc4cnn(C)c4)CCO3)C2)o1.O=C(O)C(F)(F)F.O=C(O)C(F)(F)F (stereo not given)	-20.31
Cc1cnn(CCNCc2ccc(OCc3csc(C)n3)cc2)c1	5.493
Cc1nc(CN(C)C2CCN(CCCc3ccccc3)C2)no1 (stereo not given)	-13.87
Nc1nccc(C2CCCN2CCc2ccccc2)n1 (stereo not given)	10.92
CC(C)c1nc(C2CCCN2CCc2ccccn2)no1 (stereo not given)	-39.31
CCc1ccc(CN2Cc3nccn3CC(Cn3cncn3)C2)o1.O=C(O)C(F)(F)F (stereo not given)	0.4246
O=C(O)C(F)(F)F.O=C(O)C(F)(F)F.c1cncc(N2CCCC3(CN(Cc4cccs4)CCO3)C2)c1 (stereo not given)	-18.25
CCS(=O)(=O)NCC(=O)N1CC2(CCCC2)c2c(F)cccc21	17.06
CCn1ccnc1CN1CCN(c2cc(C)nc(C3CCCN3)c2)CC1.Cl (stereo not given)	-8.62
CN1CCN(C)C2(CCN(Cc3ccsc3)CC2)C1=O.O=C(O)C(F)(F)F	-19.83
COCCCN(Cc1ccccn1)Cc1ccnn1C1CCCCO1.O=C(O)CC(O)(CC(=O)O)C(=O)O (stereo not given)	-20.24
CN(C)CC(=O)N1CCC2(CC1)CN(Cc1cccnc1)C(=O)CO2	-16.01
O=C(O)C(F)(F)F.O=C(c1ncccn1)N1CCC2(CC1)COC(COc1ccccn1)C2 (stereo not given)	-42.8
CCn1nc(C)c2nc(C(C)C)nc(NCCc3ccc(O)cc3)c21	-11.29
CCN1CCn2c(C)cnc2C12CCN(C(=O)COC)CC2.O=C(O)C(F)(F)F.O=C(O)C(F)(F)F	-13.45
COCCN1CCCn2c(nc(Cn3cncn3)cc2=O)C1.O=C(O)C(F)(F)F	17.08
Fc1ccc(F)c(CN2CCC(c3n[nH]c4ncccc34)CC2)c1.O=C(O)CC(O)(CC(=O)O)C(=O)O	-14.52
CC(=O)Nc1nc(CN2CCCC2Cn2cc(C)cn2)cs1 (stereo not given)	69.78
Cc1cccnc1N1CC2(CCN(Cc3cccnc3)C2)C1.O=C(O)C(F)(F)F.O=C(O)C(F)(F)F.O=C(O)C(F)(F)F	-27.63
CCN1CCc2cc(-c3cncn3CC(=O)NC(C)(C)C)ccc21.Cl	19.95
Cc1cc(CCC(=O)N(C)C)nc(C2CCCCN2)n1.Cl.Cl (stereo not given)	-7.222
CC(C)OCc1nn(C)c2c1CN(Cc1cccs1)CC2.O=CO	3.631

SMILES	Percent Effect [%]
COc1ccc(OC)c(C2CCN(c3ccc4cc[nH]c4n3)C2)c1 (stereo not given)	103.8
CCc1ncc(C(=O)N2CCCN(C3CCCC3)CC2)cn1	-5.155
COCC(=O)Nc1nccn1Cc1ccc(Br)cc1	82.4
CNC(=O)c1ccc(S(=O)(=O)NCCc2ccccn2)cc1	-8.04
O=C(Cc1ccccc1)N1CC[C@H]2[C@@H]1CCC(=O)N2Cc1ccncc1.O=C(O)C(F)(F)F	-22.84
CC(=O)N1CCCC2(C1)CN(C(=O)c1ccncc1)CCO2 (stereo not given)	-1.478
COc1ncccc1CN1C[C@@H]2COC[C@]2(CNS(C)(=O)=O)C1.O=C(O)C(F)(F)F.O=C(O)C(F)(F)F	-54.94
CC(C)Oc1cccc(CNC(Cc2ccsc2)c2nccs2)c1.Cl (stereo not given)	2.523
O=C(O)C(F)(F)F.O=C(O)C(F)(F)F.O=C1CO[C@@H]2CN(Cc3nccs3)C[C@H]2N1Cc1ccncc1	-20.96
Cl.O=C(c1cccc(F)c1)N1CCCC1c1ncc2c(n1)CCNC2 (stereo not given)	-29.7
CCC(CN1CCCC1)NC(=O)C1(c2cccc(F)c2)CC1.O=C(O)CC(O)(CC(=O)O)C(=O)O (stereo not given)	-3.287
O=C(O)C(F)(F)F.O=C(O)C(F)(F)F.O=C1[C@H]2CN(Cc3ccoc3)C[C@H]2CN1CCN1CCCC1	-10.49
COc1cccc(Nc2nc(C3CCNCC3)c3sc(C)c(C)n23)c1.Cl	44.92
Cc1ccc(CN2CCC3(CC2)C(c2ccccc2)CC(=O)N3C)o1.O=C(O)C(F)(F)F (stereo not given)	26.84
Cc1ccccc1C(=O)N1CCC2(CCCN2CCN(C)C)CC1.O=C(O)C(F)(F)F.O=C(O)C(F)(F)F	12.9
NC(CC1CCCC1)c1ccc(Oc2ccccc2)cc1 (stereo not given)	102.825
CC[C@H]1CN2CC[C@H]1C[C@@H]2CNCc1ccc(N(C)C)cc1	1.41
COc1ccc(C2CCCCCN2S(=O)(=O)N(C)C)cc1 (stereo not given)	68.3
CCCC(O)CN1CCC(=O)N(CC2CC2)Cc2cc3c(cc21)OCO3 (stereo not given)	15.68
CC1(C)CN(Cc2c[nH]c(CC3CCCC3)n2)CC[C@]1(C)O	10.2
O=C(O)C(F)(F)F.O=C(c1ccco1)N1CCOCC2(C1)CN(c1cccnc1)C(=O)CO2 (stereo not given)	-36.47
CC1CN(CC(=O)NC2CCCC2)CCN1c1ccc2nncn2n1 (stereo not given)	176.2
CCN1C[C@H]2C[C@H](C(=O)NCc3cccnc3)[C@@H](C1)O2	-4.927

SMILES	Percent Effect [%]
COCCN1CCN(c2cccc(C)n2)Cc2ccc(C)nc21.O=C(O)C(F)(F)F.O=C(O)C(F)(F)F	28.62
CC(C)CC(NCc1cscn1)c1ccccn1 (stereo not given)	27.38
CNc1ncc2c(n1)CN(CCc1ccc(F)cc1)C2=O	-20.93
O=C(O)C(F)(F)F.O=C(O)C(F)(F)F.c1cncc(O[C@H]2CC[C@H]3[C@H]2OCCN3C2CCC2)c1	-41.43
Cc1nn(C)c(C)c1S(=O)(=O)N1C[C@@H]2C[C@@H](C)O[C@@H]2C1.O=C(O)C(F)(F)F	3.558
CCN1C(=O)CCC12CCCN(Cc1nccs1)CC2.O=C(O)C(F)(F)F (stereo not given)	-119
Cc1ccc(CCNc2nc(-c3ccncc3)nc3c2CCNCC3)o1	6.799
COc1c(CNCc2ccc(C(=O)N3CCCC3)cc2)c(C)nn1C.Cl	-14.26
Cc1cc(NC(=O)C(C)N2CCCN(c3nccs3)CC2)on1 (stereo not given)	10.96
CN(CCCOc1ccccc1)Cc1nccn1C	-13.65
CN(C)CCOCC1CN(Cc2ccncc2)Cc2nnn(C)c21.O=C(O)C(F)(F)F.O=C(O)C(F)(F)F.O=C(O)C(F)(F)F (stereo not given)	-16.03
Cc1ccc(N2CCC3(CC2)CNC(=O)CO3)nn1.O=C(O)C(F)(F)F	-15.23
O=C(c1ccc(-c2cccc3c2CCNC3)o1)N1CCOCC1	23.74
CC(C)c1nnc2n1CC(CNCc1ccncc1)CC2 (stereo not given)	107
Cc1ccsc1C(=O)Nc1ccc(N2CCC(O)CC2)c(C#N)c1	75.65
Cl.Cl.O=C([C@@H]1CSCN1)N1CC2(CCNCC2)c2cc(Cl)ccc21	3.414
Cc1nccc(NCc2cncc3c2CCN(CCN(C)C)C3)n1	3.393
COc1ccccc1OCCNCc1c(C)nn(C)c1N(C)C.Cl	31.69
Cc1ccc(Oc2cc(F)ccc2O[C@@H]2CCC[C@@H](N)[C@H]2O)cc1	103.2
c1ccc(-c2nnc(CN3C[C@@H]4CC[C@H](C3)N(CC3CCC3)C4)o2)cc1	64.4
Cc1cc(C)c(CNC(=O)NCCNc2cnccn2)c(=O)[nH]1	-7.276
